Results on 35 compounds are retold here after PubChem BioAssay (NCATS).

Assay [1] concerns the target Cytochrome P450 3A7 (Homo sapiens) (UniProt P24462). Kind of assay: Cytochrome P450 family 3 subfamily A member 7 (CYP3A7) small molecule antagonists: luciferase biochemical qHTS assay (AID 1963596). Further: on the % scale 0 is the no-effect control and ±100 the full control effect; nearly all actives have a fitted effect of over 40% in size. In short, it runs like this: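 Biochemical CYP3A7 activity measured with P450-Glo system: luciferin formed from proluciferin substrate in NADPH-driven reaction (1 h, room temperature) after 10 min compound preincubation. Signal in relative luminescence units.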
Background: In qHTS, concentration-response curves come from the screen itself.

Assay [2] is described as follows: Viability qHTS for spleen associated tyrosine kinase inhibitor (SYKi) naive MV4-11 cells (AID 1963823). Further: nearly all actives have a fitted effect of over 40% in size. Further: potency means the concentration at half of the fitted maximal effect. In outline:
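SYKi-naive MV4-11 AML cells, 500 per well, were exposed to library compounds for 72 hr at 37 C, 5% CO2. Viability was then read by CellTiter-Glo luminescence after 10 min at room temperature.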

Assay [3] can be described thus: Cellular viability qHTS for adrenocortical cancer (ACC) cell line SW-13 (AID 1963989). Further: nearly all actives have a fitted effect of over 65% in size. Further: potency means the concentration at half of the fitted maximal effect.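 On activity (max response): cells grown in serum-free medium with ITS supplement; on the % scale 0 is the no-effect control and ±100 the full control effect.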 The settings on record: SW-13 ACC cells viability, CellTiter-Glo, 48 h; activity (max response): hits give low values. In short, it runs like this: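 SW-13 cells in ITS-supplemented serum-free DMEM were plated overnight, then exposed for 48 h at 37C to compound titrations (up to 46 uM final). Viability was read by CellTiter-Glo luminescence; four-parameter logistic fits gave IC50 and efficacy.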

Assay [4] in a line: Cellular viability qHTS for adrenocortical cancer (ACC) cell line NCI-H295R (AID 1963990). Further: nearly all actives have a fitted effect of over 60% in size. Further: potency means the concentration at half of the fitted maximal effect. In outline:
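Luminescent ATP read-out (CellTiter-Glo, 20 min RT) after 48 h drug exposure of NCI-H295R cells; a titration up to 46 uM final. Data normalized to doxorubicin (100% inhibition) and DMSO (0%); 4-parameter fit gives IC50, max response.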

Where “and” joins values, the source holds several entries; their conditions need not be identical. Equal values may be shown once. Results filed as inconclusive are left out. Values without a mark were called inactive. Calls of active or inactive are those of the source. The call rests on the fitted dose curve; in most records, active means well fitted curve in the direction sought with a large enough effect; inconclusive means small, poorly fitted or top-dose-only effect, or another doubt; inactive means no such curve, though single readings can be large; an effect the other way counts as inactive or inconclusive.

Cytochrome P450 3A7 (Homo sapiens), sequence (P24462 whole entry, looked up): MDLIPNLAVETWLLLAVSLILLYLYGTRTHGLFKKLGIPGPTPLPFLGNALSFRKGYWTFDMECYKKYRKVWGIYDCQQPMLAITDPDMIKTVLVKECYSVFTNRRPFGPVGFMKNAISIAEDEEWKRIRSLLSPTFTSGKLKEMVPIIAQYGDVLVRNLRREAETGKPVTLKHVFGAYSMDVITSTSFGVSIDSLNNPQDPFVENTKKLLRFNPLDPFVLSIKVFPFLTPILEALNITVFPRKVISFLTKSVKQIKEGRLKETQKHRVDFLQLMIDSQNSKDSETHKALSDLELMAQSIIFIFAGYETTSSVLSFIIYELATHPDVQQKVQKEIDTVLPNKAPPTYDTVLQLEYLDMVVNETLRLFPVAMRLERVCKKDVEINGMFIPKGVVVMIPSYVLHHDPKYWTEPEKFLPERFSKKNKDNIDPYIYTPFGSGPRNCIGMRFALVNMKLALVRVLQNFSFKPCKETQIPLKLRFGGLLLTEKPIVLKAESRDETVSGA

As to `OC1(c2ccccc2)CCNCC1`, the Potency result in assay [1], in assay [2] and in assay [4] was “inactive” in each case. For the same compound, the activity (max response) in assay [3] was 4.15%.

On to `C[C@H](NC(CCc1ccccc1)C(=O)O)C(=O)N1CCC[C@H]1C(=O)O` (stereo not given in full), for which the Potency entry in assay [1], in assay [2] and in assay [4] was “inactive” in each case. The activity (max response) in assay [3] is 8.08%.

On to `Nc1ncnc2c1ncn2[C@@H]1O[C@H](COP(=O)(O)O)[C@@H](O)[C@H]1O`, for which the Potency result in assay [1], in assay [2] and in assay [4] was “inactive” in each case. The activity (max response) in assay [3] is 5.55%.

Regarding `COc1cc2c3cc1Oc1cc(ccc1O)C[C@@H]1c4c(cc(OC)c(O)c4Oc4ccc(cc4)C[C@@H]3N(C)CC2)CC[N+]1(C)C`, the Potency entry in assay [1], in assay [2] and in assay [4] was “inactive” in each case. In assay [3], the activity (max response) was -1.9%.

For the compound `CC(O)COc1ccccc1` (stereo not given), the Potency result in assay [1], in assay [2] and in assay [4] was “inactive” each time. In addition, the activity (max response) in assay [3] was 5.91%.

As for `Cc1cc(=O)oc2cc(O[C@@H]3SC[C@@H](O)[C@H](O)[C@H]3O)ccc12`, the Potency entry in assay [1], in assay [2] and in assay [4] was “inactive” throughout. Moreover, the activity (max response) in assay [3] was 12.3%.

Take `COc1ccc(O)cc1`: the Potency result in assay [1], in assay [2] and in assay [4] was “inactive” in each case. The activity (max response) in assay [3] is -1.22%.

On to `COc1cc(C(=O)N2CCOCC2)cc(OC)c1OC`, for which the Potency result in assay [1], in assay [2] and in assay [4] was “inactive” in each case. Also, the activity (max response) in assay [3] was 1.89%.

`CCC(C(=O)O)c1ccc(N2Cc3ccccc3C2=O)cc1` (stereo not given): the Potency entry in assay [1], in assay [2] and in assay [4] was “inactive” in each case. Besides, the activity (max response) in assay [3] is 5.42%.

Regarding `CC(=O)Oc1c(C)c(C)c2c(c1C)CC[C@@](C)(CCC[C@H](C)CCC[C@H](C)CCCC(C)C)O2`, the Potency result in assay [1], in assay [2] and in assay [4] was “inactive” throughout. Also, in assay [3], the activity (max response) was 2.68%.

For `O=C1CC2(CCCC2)CC(=O)N1`, the Potency entry in assay [1], in assay [2] and in assay [4] was “inactive” throughout. In assay [3], the activity (max response) was 11.4%.

Turning to `CCOc1cc(OCC)c(C(=O)CCC(=O)O)cc1OCC`, the Potency result in assay [1], in assay [2] and in assay [4] was “inactive” in each case. In assay [3], the activity (max response) was 6%.

In the case of `CCOc1cc(NC(C)=O)ccc1C(=O)OC`, the Potency entry in assay [1], in assay [2] and in assay [4] was “inactive” throughout. For the same compound, in assay [3], the activity (max response) was 1.95%.

As to `CC(O)(P(=O)(O)O)P(=O)(O)O`, the Potency result in assay [1], in assay [2] and in assay [4] was “inactive” in each case. The activity (max response) in assay [3] is 14.2%.

Take `C[N+]1(C)[C@@H]2CC(OC(=O)[C@H](CO)c3ccccc3)C[C@H]1[C@@H]1O[C@@H]12` (stereo not given in full): the Potency result in assay [1], in assay [2] and in assay [4] was “inactive” throughout. In assay [3], the activity (max response) was 8.81% and 11.1%.

On to `N#CSCC(=O)O`, for which the Potency entry in assay [1], in assay [2] and in assay [4] was “inactive” each time. Further, the activity (max response) in assay [3] was 4.51%.

For `C[C@H](O)C(=O)Nc1c(I)c(C(=O)NC(CO)CO)c(I)c(C(=O)NC(CO)CO)c1I`, the Potency entry in assay [1], in assay [2] and in assay [4] was “inactive” each time. In addition, in assay [3], the activity (max response) was 10.3%.

With `CN1C(=O)CC(c2ccccc2)C1=O` (stereo not given), the Potency result in assay [1], in assay [2] and in assay [4] was “inactive” throughout. In assay [3], the activity (max response) was 5.01%.

Consider `CN1Cc2cc(C(=O)N3CCC(C4CCNCC4)CC3)ccc2N[C@@H](CC(=O)O)C1=O`, for which the Potency entry in assay [1], in assay [2] and in assay [4] was “inactive” throughout. In addition, the activity (max response) in assay [3] was 10.2%.

With `CCc1cc(Cl)c(OC)c(C(=O)NC[C@@H]2CCCN2CC)c1O`, the Potency result in assay [1], in assay [2] and in assay [4] was “inactive” each time. Also, the activity (max response) in assay [3] was -13.7%.

Regarding `CCC(=O)Nc1ccc(O)cc1`, the Potency result in assay [1], in assay [2] and in assay [4] was “inactive” each time. For the same compound, the activity (max response) in assay [3] was 0.747%.

In the case of `CC(C)(C)c1nnc(NS(=O)(=O)c2ccccc2)s1`, the Potency result in assay [1], in assay [2] and in assay [4] was “inactive” throughout. For the same compound, the activity (max response) in assay [3] is 4.7%.

For `CC(C)(CO)[C@@H](O)C(=O)NCCCO`, the Potency entry in assay [1], in assay [2] and in assay [4] was “inactive” in each case. Also, in assay [3], the activity (max response) is 15.4%.

In the case of `CC(=O)OCC(COC(C)=O)OC(C)=O`, the Potency result in assay [1], in assay [2] and in assay [4] was “inactive” in each case. Further, in assay [3], the activity (max response) is 3.85%.

As to `CCCSc1ccc2nc(NC(=O)OC)[nH]c2c1`, the Potency entry in assay [1] was “inactive”. The values for the Potency in assay [2], in assay [3] and in assay [4] were 668 nM (active), 366 nM (active) and 820 nM (active), respectively.

For `CN(C)CCN1CCN(c2cccc(Cl)c2)C1=O`, the Potency result in assay [1], in assay [2] and in assay [4] was “inactive” throughout. For the same compound, the activity (max response) in assay [3] was 10.1%.

For `Nc1nc2ncc(CNc3ccc(C(=O)N[C@@H](CCC(=O)O)C(=O)O)cc3)nc2c(=O)[nH]1`, the Potency result in assay [1], in assay [2] and in assay [4] was “inactive” in each case. For the same compound, the activity (max response) in assay [3] was 12.3%.

Regarding `CC[C@H]1CN2CCc3cc(OC)c(OC)cc3[C@@H]2C[C@@H]1C[C@H]1NCCc2cc(OC)c(OC)cc21`, the Potency entry in assay [1] is “inactive”. The Potency in assay [2] was 106 nM (active) and 83.3 nM (active); in assay [3], 231 nM (active) and 447 nM (active); in assay [4] it was 146 nM (active) and 282 nM (active).

`CN1C[C@@H]2C[C@H]1CN2c1cc2c(cc1F)c(=O)c(C(=O)O)cn2C1CC1`: the Potency result in assay [1], in assay [2] and in assay [4] was “inactive” throughout. For the same compound, the activity (max response) in assay [3] is -2.55%.

For the compound `COC(=O)/C=C\C(=O)OC`, the Potency entry in assay [1], in assay [2] and in assay [4] was “inactive” in each case. In addition, in assay [3], the activity (max response) is 9.62%.

As to `NC(N)=NC(N)=NCCc1ccccc1`, the Potency entry in assay [1] and in assay [4] was “inactive” in each case. Moreover, the Potency in assay [2] was 11800 nM (active). Further, the activity (max response) in assay [3] was -8.99%.

For `CCC(=O)c1ccc(O)cc1`, the Potency result in assay [1], in assay [2] and in assay [4] was “inactive” each time. In addition, the activity (max response) in assay [3] is 5.38%.

Take `CN(C)C/C=C(/c1ccc(Br)cc1)c1cccnc1`: the Potency entry in assay [1], in assay [2] and in assay [4] was “inactive” in each case. In addition, the activity (max response) in assay [3] was 3.23%.

`O=C(Cn1ccnc1[N+](=O)[O-])NCCO`: the Potency entry in assay [1], in assay [2] and in assay [4] was “inactive” throughout. Besides, in assay [3], the activity (max response) is 10.4%.

On to `Cc1c(C(C)C)c(=O)n(-c2ccccc2)n1C`, for which the Potency entry in assay [1], in assay [2] and in assay [4] was “inactive” throughout. For the same compound, in assay [3], the activity (max response) is -5.23%.
